Source: PubChem BioAssay
HGIII-sPLA2 inh: Inhibits HGIII-sPLA2 liposome hydrolysis, primary screen; Q9NZ20; QFRET BODIPY PC-A2 liposome hydrolysis, fluorescence; inhibition, % at 12.2 µM; 370,000 compounds, 0.56% hits; AID 743126;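 active means inhibition above mean plus 3 SD of compounds lying within the high and low control bounds, cut at about 19% in these data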;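 further: 0% = median of test compound wells and 100% = no enzyme DMSO wells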
Target sequence (Q9NZ20 whole entry, looked up): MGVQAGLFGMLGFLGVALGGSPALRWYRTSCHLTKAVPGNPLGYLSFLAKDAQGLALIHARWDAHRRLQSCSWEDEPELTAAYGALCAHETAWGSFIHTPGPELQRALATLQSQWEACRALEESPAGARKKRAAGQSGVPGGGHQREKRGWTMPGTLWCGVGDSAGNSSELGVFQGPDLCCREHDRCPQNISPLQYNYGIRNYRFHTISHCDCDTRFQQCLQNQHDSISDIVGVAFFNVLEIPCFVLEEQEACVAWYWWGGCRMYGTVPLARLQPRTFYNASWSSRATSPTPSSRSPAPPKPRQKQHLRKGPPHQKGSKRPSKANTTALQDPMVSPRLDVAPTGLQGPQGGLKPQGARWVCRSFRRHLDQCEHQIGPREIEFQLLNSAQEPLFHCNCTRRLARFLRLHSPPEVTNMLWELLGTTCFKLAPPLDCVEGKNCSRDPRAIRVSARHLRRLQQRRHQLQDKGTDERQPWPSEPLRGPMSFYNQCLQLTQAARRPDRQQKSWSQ
A3A deaminase: human APOBEC3A DNA deaminase inhibition | inhibition, % at 20 µM | 330,000 compounds, 0.41% hits | recombinant A3A, FAM/TAMRA ssDNA deamination fluorescence;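 active means at least 40% inhibition at 20 µM here, with at most 30% in a related deaminase screen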;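 further: plate controls were A3A with DMSO for no effect and wells lacking A3A enzyme for full effect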
CTSL1 counter: counter-screen for PFM18AAP inhibitors: inhibitors of F. hepatica cathepsin L1 | AID 1906 | recombinant F. hepatica cathepsin L1, Z-Leu-Arg-MCA fluorescence | 300,000 compounds, 0.49% hits | inhibition, % at 5.96 µM;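 active means inhibition above the mean of all tested compounds plus 3 SD, set per screening campaign, cut at about 17% in these data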;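 further: 0% = plate median of test compound wells and 100% = 1 µM Z-Phe-Ala-diazomethylketone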
NALP1 inh: blocks the NALP1 inflammasome reconstituted in yeast; S. cerevisiae NALP1/ASC/caspase-1 growth, X-gal OD620, 72 h; inhibition, % at 10 µM; 280,000 compounds, 0.61% hits; AID 2071; in the data active means inhibition mostly above about 24%, no sharp cut-off; inactive means mostly below about 32%
APOBEC3G inh: APOBEC3G (human) deaminase inhibition; recombinant A3G, ssDNA deamination FAM/TAMRA fluorescence; inhibition, % at 20 µM; 330,000 compounds, 0.28% hits;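 active means inhibition of at least 40% at 20 µM, with no more than 30% in the related APOBEC3A deaminase screen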;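 further: plate controls were DMSO wells with A3G for no effect and wells lacking A3G enzyme for full effect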
hGIII sPLA2 conf: human GIII-sPLA2 inhibition, confirmation | 2,000 compounds, 34% hits | inhibition, % at 12.2 µM | shares compounds with HGIII-sPLA2 inh | recombinant hGIII-sPLA2, BODIPY PC-A2 QFRET fluorescence;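 active means mean inhibition across triplicates above the hit cutoff set in the earlier primary screen, cut at about 19% in these data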;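 further: 0% = enzyme with DMSO and 100% = DMSO wells lacking enzyme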
535nm interf: optically interferes with 535nm fluorescence in sPLA2 counter-screen | shares compounds with HGIII-sPLA2 inh | BODIPY FL product fluorescence interference, QFRET | inhibition, % at 12.2 µM | 2,000 compounds, 8.5% hits | AID 743282;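 active means average inhibition above the solvent-only control mean plus 3 SD, cut at about 6% in these data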;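 further: 0% = DMSO with substrate plus product and 100% = DMSO with substrate alone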
535nm interf DR: counter-screen for HGIII-sPLA2 inhibitors: 535nm fluorescence interference, dose response. BODIPY FL product fluorescence interference, cell-free. AID 743455. 240 tested, under 10 active. IC50, µM. shares compounds with HGIII-sPLA2 inh;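 active means IC50 at or below 10 µM; inactive means IC50 above 10 µM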
* = called active by the depositor; x = not tested or not shown. Sampled rows, rich in hits. Any-hit rate of the full collection: about 2%.

SMILES	HGIII-sPLA2 inh	A3A deaminase	CTSL1 counter	NALP1 inh	APOBEC3G inh	hGIII sPLA2 conf	535nm interf	others
CC1CCCCC1NC(=O)CCn1c(=S)[nH]c2ccccc2c1=O (centres undefined)	21*	x	x	x	x	20*	0
COC(=O)[C@]12C[C@H](CC(=O)NCCCCc3ccccc3)C(=O)N(CCc3ccc(OC)c(OC)c3)C1=C[C@H](C(C)(C)C)O[C@@H]2C	-18	x	x	x	x	x	x
C#CCNC(=O)C[C@H]1C[C@@]2(C(=O)OC)C(=C[C@H](C(C)(C)C)O[C@@H]2C)N(CCCCCCCC)C1=O	6	x	x	x	x	x	x
O=C(Cn1c(=O)c2cccn2c2cccnc21)NCCCN1CCN(c2ccc(Cl)cc2)CC1	-7	x	x	x	x	x	x
Cc1[nH]c2ccc(-c3n[nH]c(=S)n3C)cc2c1C	21*	-7	2	-41	31	26*	4
NC(=S)N/N=C/c1cc([N+](=O)[O-])ccc1Cl	20*	3	13	4	-7	13	0
CCCCN1C(=O)Cc2c1nc(N)c1c(N)nc(N(CCC)CCC)c(C#N)c21	28*	x	7	1	x	11	-8
CN(C)CC(C)(C)CN=Cc1c(O)[nH]c2ccccc12	19*	6	-1	14	0	15	-2
O=C(N/N=C\c1ccccn1)C1COc2cc3ccccc3cc2O1 (centres undefined)	-9	0	-1	-21	0	x	x
COc1cc(OC)cc(C(=O)NC(=S)N2CCCCC2c2cccnc2)c1 (centres undefined)	9	-1	-3	0	1	x	x
Oc1c(C(Nc2ccccn2)c2cccnc2)cc(Cl)c2cccnc12 (centres undefined)	22*	-1	1	22	-7	22*	-12
C[C@H](O)[C@@H]1CN2CCc3ccc(N4CCOCC4)cc3[C@@H]2C[C@@H]1N(C)C(=O)c1ccco1	2	x	x	x	x	x	x
S=c1[nH]nc(-c2ccc(Cl)cc2)n1CCCN1CCOCC1	20*	3	1	-13	-3	6	-4
O=C(NNC(=O)c1ccc2ccccc2c1O)NC1CCCCC1	26*	-4	x	8	-5	18	1
COC(=O)[C@]12C[C@H](CC(=O)N3CCN(C(=O)C4CC4)CC3)C(=O)N(CCc3ccc(OC)c(OC)c3)C1=C[C@H](COCc1ccccc1)O[C@@H]2C	-5	x	x	x	x	x	x
CC(C)CCNC(=S)Nc1ccc2nc3n(c(=O)c2c1)CCCCC3	20*	1	2	18	-3	13	-12
Cn1cc(C2(c3c[nH]c4ccccc34)CCN(C(=O)OC(C)(C)C)CC2)c2ccccc21	-17	x	x	x	x	x	x
COc1ccccc1C=NNC(=O)CSc1nc2ccccc2n1Cc1ccc(Cl)cc1	-10	x	x	x	x	x	x
CN(C)c1ccc(C=c2c3ccccc3n3c2c2c([n+]3C)CCCC2)cc1	39*	x	x	x	x	49*	-24	535nm interf DR=>122
O=C(Nc1nc2ccccc2[nH]1)c1cc(F)cc(F)c1	24*	4	1	-39	0	21*	-2
O=C(CSc1nnc(-c2cnccn2)n1-c1ccccc1)Nc1ccc2cn[nH]c2c1	-3	x	x	x	x	x	x
Cc1cccc2c1-c1sc(C(=O)Nc3nccs3)cc1CO2	-9	-4	4	23	-11	x	x
Cc1ccc(C(=O)NC(=S)NNC(=O)c2ccccc2)cc1	24*	-9	-3	-2	-3	40*	-4	535nm interf DR=>122
O=[N+]([O-])c1cccc2[nH]c(CNc3nc(N4CCOCC4)nc4c3ncn4-c3ccsc3)nc12	-9	x	x	x	x	x	x
O=C(N/N=C/c1cc(Br)cc(Br)c1O)c1cccc(N2CCCC2=O)c1	28*	-1	2	-8	-4	24*	4
SMILES	HGIII-sPLA2 inh	A3A deaminase	CTSL1 counter	NALP1 inh	APOBEC3G inh	hGIII sPLA2 conf	535nm interf	others
CC(C)(C)c1ccc(C(=O)NCC(=O)NNC(=O)c2ccccc2O)cc1	21*	-3	2	x	-4	13	-5
CCOC(=O)c1nn(-c2ccccc2C)c(=O)c2c(N)scc12	-1	1	8	17	29	x	x
CCOC(=O)CCC(NC(=O)CCC(=O)NC(CCC(=O)OCC)C(=O)OCC)C(=O)OCC (centres undefined)	11	-2	-3	24	-10	x	x
O=S(=O)(c1cccc2nsnc12)N1CCOCC1	1	-2	-4	15	-3	x	x
Cc1ccc2nc(/N=C(\N)NC(=O)N3c4ccccc4Sc4ccccc43)nc(C)c2c1	6	-2	-2	18	-8	x	x
CCOC(=O)c1c(CSC(=N)N)n(-c2ccccc2)c2cc(Br)c(OC(C)=O)cc12	44*	-1	0	2	-8	35*	-19	535nm interf DR=>122
Cc1cc(N2CCCC2)ccc1NC(=O)COc1cccc(C(F)(F)F)c1	22*	0	4	24	1	35*	3	535nm interf DR=>122
COc1ccc(C(=O)NNC(=S)NC(=O)c2ccc(OC)cc2)cc1	20*	-10	-1	2	-3	26*	-10
COc1ccc(S[C@]2(C(=O)N3CCCC3)CC(=O)N(C(=O)/C=C/c3ccccc3)[C@@H]2c2ccc(OC)cc2)cc1	-4	x	x	x	x	x	x
Nc1ccc(N=Nc2ccccc2O)c(N)c1	21*	0	2	x	-2	56*	21*
CCn1c(SCC(=O)NCCc2ccccc2)nnc1C(C)C	8	-3	-2	-45	-6	x	x
Cc1ccc(NC(=O)C2CCCO2)cc1[N+](=O)[O-] (centres undefined)	20*	1	1	26	0	1	-2
C(=C\N1CCCCCC1)/c1nnnn1-c1ccc(-c2ccccc2)cc1	20*	-3	4	x	-5	5	-4
CCOc1ccc(S(=O)(=O)Nc2ccccc2C(=O)N(C)C2CCN(C)CC2)cc1	9	-4	x	x	-7	x	x
COc1ccc(OC)c(S(=O)(=O)N2CCC(C(=O)NCc3cccs3)CC2)c1	10	x	x	x	x	x	x
O=C(O)/C=C1\NC(=O)c2ccccc21	0	-2	0	14	-4	x	x
O=C(NC(=S)NNC(=O)c1ccccc1O)c1ccc([N+](=O)[O-])cc1	39*	-5	6	14	-6	29*	1	535nm interf DR=>122
COCCN(C(=O)COC(=O)C1CC1)c1c(N)n(Cc2ccccc2)c(=O)[nH]c1=O	0	4	3	x	-10	x	x
Cc1cc(-c2csc(N)n2)c(C)n1CCc1ccccc1	6	-1	3	13	3	x	x
CSC1=N/C(=C/c2cccnc2)C(=O)N1Cc1ccccc1	0	-1	0	17	-4	x	x
CCCCCC(=O)NNC1CC(=O)N(c2ccccc2)C1=O (centres undefined)	5	-4	-2	6	-2	x	x
COC(=O)C1=C[C@@H]([C@@H](C)[C@H](OC)c2ccccc2Br)[C@@H]2OCCC[C@H]12	2	x	x	x	x	x	x
O=C(NNc1nc(-c2ccccc2)cs1)c1cccs1	33*	-1	-5	x	-4	49*	11*
O=C(C[n+]1ccc(/C=N/O)cc1)N1CCCCC1	22*	-2	1	-12	-8	-4	-3
O=C(N/N=C/c1ccc2c(c1)OCO2)c1ccc(Br)o1	19*	0	5	23	1	1	-6
Cc1ccc(S(=O)(=O)N2CCOCC2)cc1-c1n[nH]c(=S)n1-c1ccccc1	23*	-6	x	x	32	11	-1
